# a7 integrin act – activators of alpha7 integrin expression for muscular dystrophy. 350,000 compounds, 0.064% hits. alpha7betagal myoblasts, beta-gal FDG fluorescence, 48 h. Potency, µM (doses to about 38.3 µM), most hits filed as activators; note: nearly all actives have a fitted effect of over 60% in size
#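 Alpha7betagal+/- myoblasts (passage 13) were plated 16-24 hr, then exposed to compounds (1:260 dilution of DMSO stock) for 48 hours at 37C. After MPER lysis, β-galactosidase reporter activity was read as FDG fluorescence (ex 480/em 540) after 30 minutes.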
# N370S GC mod – N370S glucocerebrosidase modulation, Gaucher chaperone candidate; N370S GC spleen homogenate, 4MU-glucoside fluorescence; 330,000 compounds, 0.092% hits; P04062; Potency, µM (titrated, usually from 59.4 µM), usual class: inhibitors; AID 2101
# ClpP mod – qHTS Assay for Activators of ClpP | ATP-dependent Clp protease proteolytic subunit (Bacillus subtilis (strain 168)), P80244 | purified B. subtilis ClpP, FRET peptide cleavage, 20 min | Potency, µM (doses to about 57.5 µM) | 340,000 compounds, 1.9% hits | AID 651965, 2013; active = well fitted falling curve with a large enough effect; inconclusive = small, poorly fitted or top-dose-only effect; inactive = no such curve, though single readings can be large or run the other way; note: the source files actives as falling curves though it sought activators and does not explain the sign; nearly all actives have a fitted effect of over 65% in size
# Target sequence (P80244 whole entry, looked up): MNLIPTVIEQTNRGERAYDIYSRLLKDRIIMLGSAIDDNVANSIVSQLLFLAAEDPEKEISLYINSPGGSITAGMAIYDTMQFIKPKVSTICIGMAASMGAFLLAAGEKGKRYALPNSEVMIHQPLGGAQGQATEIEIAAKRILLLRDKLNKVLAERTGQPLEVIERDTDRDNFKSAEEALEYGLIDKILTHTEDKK
#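 ClpP 10 microg/mL final, pH 8 Tris/KCl buffer with BSA, glycerol, Tween-20; compound pinned in; FRET-FV substrate; RT 20 min; Ex320/Em430; ΔFRET vs ADEP 5.8 microM, DMSO, no enzyme.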
# CBFb-RUNX1 inh – inhibitors of human CBF-beta and RUNX1 interaction | Q01196+Q13951 | AlphaScreen CBFb-His/RUNX1-biotin binding, biochemical | Potency, µM (series often up to 59.8 µM), usual class: inhibitors | 230,000 tested, under 10 active
#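 His-tagged CBF-beta and biotinylated RUNX1 (30 nM each) were premixed 20 min at room temperature, exposed to compound for 15 min, then given nickel-chelate and streptavidin AlphaScreen beads (50 ng each). After 90 min, AlphaScreen signal was read.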
# Apoferritin bind – candidate novel general anesthetic via apoferritin binding. AID 485281. 350,000 compounds, 0.074% hits. P02791. Potency, µM (top dose mostly 77.5 µM), actives largely listed as inhibitors. apoferritin/1-aminoanthracene competitive binding, fluorescence; note: nearly all actives have a fitted effect of over 20% in size
# Target sequence (P02791 2-175 limits assumed): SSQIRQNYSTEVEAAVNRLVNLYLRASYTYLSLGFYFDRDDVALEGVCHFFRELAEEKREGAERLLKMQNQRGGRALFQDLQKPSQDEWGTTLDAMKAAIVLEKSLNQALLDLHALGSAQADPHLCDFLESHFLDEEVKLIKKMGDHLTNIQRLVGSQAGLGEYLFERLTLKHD
#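 Probe: 1-aminoanthracene (50% saturated, PBS). Protein: horse-spleen apoferritin, 10 uM. Incubation: 10 min, room temperature. Detection: 380 nm excitation, 535 nm emission. Analysis: normalized response, four-parameter Hill.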
# Glioma ERSR ind – ER stress response induction in glioma. U87-MG GRP78 promoter luciferase reporter, 16 h. Potency, µM, most hits filed as activators. 420,000 compounds, 0.02% hits. AID 602332; note: series mostly up to about 76 µM; nearly all actives have a fitted effect of over 35% in size
#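 Stably transfected U87-MG human glioma cells carrying a GRP78-based luminescent sensor were seeded at 1000 cells/well, pin-dosed with compounds and incubated 16 h. Luciferase reagent was then added, and end-point luminescence was read after 10 min at room temperature.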
# Numbers stand for hits; i = inactive; ? = inconclusive; nt = no result shown; [ ] = dose if it differs, or a comment. The full list was thinned out, with hits kept by preference. Unless noted, calls come from the whole dose curve; as a rule, active = well fitted curve in the direction sought with a large enough effect; inconclusive = small, poorly fitted or top-dose-only effect, or another doubt; inactive = no such curve, though single readings can be large; an effect the other way counts as inactive or inconclusive.
SMILES,a7 integrin act,N370S GC mod,ClpP mod,CBFb-RUNX1 inh,Apoferritin bind,Glioma ERSR ind
COc1cc(-c2nnc(-c3ccc(N4CCOCC4)cc3)o2)cc(OC)c1OC,i,i,25µM,i,i,i
O=C1CCCCCCC1Sc1ccccc1[N+](=O)[O-] (stereo not drawn),i,i,i,i,7.9µM,i
c1ccc2c(c1)c1c(c3ccccc32)CN2CCCC2C1 (stereo not drawn),i,nt,20µM,nt,nt,i
Cc1nc2sccn2c1CN1CCC2(CC1)CC2C(=O)Nc1ccc2c(c1)OCO2 (stereo not drawn),nt,nt,nt,nt,nt,i
CCOC(=O)c1nc(N)c(C(=O)OCC)[nH]1,i,i,14µM,i,i,i
O=C(Cn1c(-c2cccs2)cc2cc(F)ccc21)N1CCN(c2ccccc2)CC1,nt,nt,16µM,nt,i,i
CC(=O)Nc1sc2c(c1C(c1ccncc1)N1CCOCC1)CCCC2 (stereo not drawn),i,i,nt,i,i,i
O=c1oc2c(-c3cccc(F)c3)cc(O)cc2s1,4µM,i,i,i,?,i
CC(=O)Nc1cccc(-c2cn3ccccc3n2)c1,?,i,nt,i,i,i
Cc1cc(C)nc(-n2nc(C)cc2NC(=O)COC(=O)CCC(=O)c2cccs2)n1,i,i,28µM,i,i,i
O=C(CN1C(=O)C(=O)N(CCC2=CCCCC2)C1=O)c1c[nH]c2ccccc12,i,nt,11.2µM,nt,nt,i
CCOc1ccc(-c2nc(C#N)c(NC3CC3)o2)cc1,i,i,7.1µM,i,i,i
O=C(CN1CCOCC1)N1N=C(c2cccs2)CC1c1cccs1 (stereo not drawn),i,i,nt,i,i,i
CC1=C(C(=O)OC2CCCCC2)C(c2ccccc2)NC(=O)N1 (stereo not drawn),i,i,2.8µM,nt,?,i
CN(C)C(=O)Cn1c(SCC(=O)Nc2ccc3c(c2)OCO3)nc2ccccc21,i,i,15.8µM,i,i,i
CC(=O)N[C@@H](C)C(=O)NCC1Cc2cc(C)cc(-c3cnccn3)c2O1 (stereo partly drawn),nt,nt,nt,nt,nt,i
COc1ccc(CCSc2n[nH]c(C(C)C)n2)cc1,nt,nt,i,nt,nt,i
CNC(=S)N(CCc1ccccc1)Cc1cc2cc(OC)c(OC)cc2[nH]c1=O,i,i,35µM,i,i,i
CC(=O)NC(Cc1ccc(Cl)cc1)C(=O)NCC(N)C(=O)c1ccccc1 (stereo not drawn),nt,nt,i,nt,nt,nt
COc1cccc(-c2csc(NC3OC(=O)c4c3ccc(OC)c4OC)n2)c1 (stereo not drawn),i,i,nt,i,i,i
CN(C)C(CNC(=O)c1cccs1)c1ccco1 (stereo not drawn),i,nt,i,nt,nt,i
O=C(Nc1nccs1)C1(c2ccc(Cl)cc2)CC1,i,i,i,i,i,i
CCNc1ccc(S(=O)(=O)N(C)C)cc1NCC(=O)Nc1ccccc1F,i,10µM,i,i,i,i
Cc1ccc(NS(=O)(=O)c2ccc(C(=O)N3CC(C)CC(C)C3)cc2)cc1 (stereo not drawn),i,i,i,nt,nt,40µM
Nc1c2c(nc3ccn(Cc4ccccc4)c(=O)c13)CCC2,i,i,31.6µM,i,i,i
SMILES,a7 integrin act,N370S GC mod,ClpP mod,CBFb-RUNX1 inh,Apoferritin bind,Glioma ERSR ind
CC(=O)Nc1cccc(OCC(=O)NS(=O)(=O)c2ccc(Cl)cc2)c1,i,i,32µM,i,i,i
O=C(O)C1CCCC1,nt,nt,i,nt,nt,i
Cc1nc(SCC(=O)Nc2ccc3c(c2)OCCO3)nc(C)c1C,i,i,20µM,i,i,i
Cc1cc(C(F)(F)F)c2c(C)nn(-c3ccccc3)c2n1,i,nt,28µM,nt,nt,i
CCCc1cc(=O)n2[nH]c(C)cc2n1,i,i,31.6µM,i,i,i
COc1ccc(N2C(=O)CCC(C(=O)N3CCCCC3)C2c2ccc(F)cc2)cc1 (stereo not drawn),i,i,13µM,i,i,i
O=C(N/N=C1\CCCc2c1[nH]c1ccc(Cl)cc21)c1ccncc1,i,i,i,i,i,i
CC(=O)Nc1ccc(S(=O)(=O)NCCC(=O)OC(C)C(=O)c2ccc(C)cc2)cc1 (stereo not drawn),i,i,i,nt,i,i

# Screening data as filed in PubChem.
